Drawing on PubChem BioAssay (NCI), this text covers growth for 13 compounds.

Compounds without any hit were thinned out: in the full panel of roughly 83,000, 20% have a hit.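 Treatment: one concentration, 48 hours, 96-well format. Scoring: percent growth, with anything below 10 considered active.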 A number with no mark means an inactive call. The source made the active and inactive calls.

Common to all, as to experiment: NCI-60 one-dose screen, 48 h (100 = growth as untreated, 0 = no growth, -100 = all killed)
Holding throughout (conditions): 10 µM unless noted

The subject of experiment [1] is SR leukemia.
The test system of experiment [2] is RPMI-8226 leukemia.
Experiment [3] relates to OVCAR-8 ovarian.
Experiment [4] has as its system OVCAR-5 ovarian.
Experiment [5] has as its system OVCAR-4 ovarian.
For experiment [6], the system named is SK-OV-3 ovarian.
Experiment [7] deals with IGROV1 ovarian.
The test system of experiment [8] is OVCAR-3 ovarian.
In experiment [9] the test system is HS 578T breast.
The subject of experiment [10] is NCI/ADR-RES ovarian.

Take `O=C(c1ccccc1)N1N=C(c2ccc(-n3ccc(C(F)(F)F)n3)c(F)c2)CC1c1ccc[nH]1` (stereo unspecified): the growth in experiment [1] was 104%; in experiment [2], 101%; in [3], 104%; in [4], 104%; in experiment [5] it was 116%; in experiment [6] it was 141%. In addition, the growth in experiment [7] is 108%; in [8], 116%; in [9], 107%; in experiment [10] it was 100%.
On to `CC/C(=C\c1ccc(OC)cc1)C(=O)c1ccc(OC)cc1`, for which the growth in experiment [1] is 108%; in [2] it was 32.2%; in [3] it was 74%; in experiment [4], 103%; in [5], 77.2%; in experiment [6] it was 106%. Besides, the growth in experiment [7] is 67.2%; in [8], 211%; in [9], 99.9%; in experiment [10], 86.7%.
In the case of `C[C@H](c1nc2ccc(N)cc2[nH]1)[C@H]1CC[C@H]2[C@@H]3CCC4=CC(=O)CC[C@]4(C)[C@H]3CC[C@]12C`, the growth in [1] is 44.4%; in experiment [2], 64.5%; in [3], 91.4%; in experiment [4], 102%; in experiment [5], 88.1%; in [6] it was 91.2%. Further, the growth was 85.1% in experiment [7], 91.5% in [8], 87.3% in [9] and 89% in experiment [10].
As for `Cc1c(C(=O)NCCC(=O)NO)sc2ncnc(Nc3ccc(NC(=O)Nc4cccc(C(F)(F)F)c4)cc3)c12`, the growth in [1] was 101%; in [2], 102%; in [3], 102%; in experiment [4], 104%; in experiment [5], 105%; in [6], 115%. In addition, the growth in experiment [7] is 102%; in experiment [8] it was 112%; in [9] it was 93.5%; in [10] it was 103%.
In the case of `CC(Sc1nc2ccccc2c(=O)n1CCc1ccc(S(N)(=O)=O)cc1)C(=O)Nc1ccc(Cl)cc1` (stereo unspecified), the growth in experiment [1] was 77.4%; in [2] it was 65.9%; in experiment [3], 72.8%; in experiment [4], 85.7%; in [5], 93.2%; in experiment [6] it was 125%. In addition, the growth is 86.3% in [7], 99.1% in experiment [8], 86.5% in experiment [9] and 77.3% in [10].
As to `C=C1C(=O)O[C@H]2[C@H]1CC/C(CNC(=O)C(C)c1ccc(CC(C)C)cc1)=C\CC[C@@]1(C)O[C@@H]21` (stereo partly specified), the growth in [1] was 8.13% (active); in [2], -21% (active); in experiment [3], -32.5% (active); in experiment [4], 57.3%; in experiment [5], 29.3%; in [6], 88.1%. Further, the growth in experiment [7] is -36% (active); in experiment [8] it was -87.9% (active); in [9], 25.4%; in experiment [10] it was 55.3%.
Consider `O=C(NCCNc1nccc(-c2c(-c3cccc(F)c3)nc3sccn23)n1)c1ccc(Cl)cc1`, for which the growth in experiment [1] was 46.5%; in [2] it was 62.4%; in experiment [3], 55.1%; in experiment [4] it was 88.3%; in experiment [5], 77.9%; in experiment [6], 80.9%. The growth in experiment [7] is 22.5%; in experiment [8], 75.7%; in experiment [9], 74.8%; in experiment [10] it was 74.3%.
Regarding `CCCCCN1C=C/C(=C\C(=O)N(C)c2ccc(OC(F)(F)F)cc2)c2ccccc21`, the growth in experiment [1] is 100%; in [2] it was 94.7%; in [3], 95.3%; in [4], 100%; in experiment [5] it was 87.6%; in experiment [6], 90.6%. Besides, the growth was 93.2% in experiment [7], 105% in experiment [8], 90.5% in [9] and 105% in experiment [10].
As to `O=Cc1cc2ccccc2nc1Oc1ccc(C(F)(F)F)cc1`, the growth is 23.6% in [1]; 33% in experiment [2]; 91% in experiment [3]; 99.2% in experiment [4]; 98.6% in [5]; 81.5% in experiment [6]. Further, the growth in experiment [7] was 68.3%; in experiment [8], 96.7%; in experiment [9], 89.7%; in [10], 92.9%.
Consider `Cc1ccc(CNc2c3ccccc3nc3cc(NC(=O)CCN4CCCC4)ccc23)cc1`, for which the growth in [1] was -49.4% (active); in [2], -44.6% (active); in experiment [3] it was 7.44% (active); in experiment [4], 20.7%; in experiment [5], -38.4% (active); in experiment [7], 5.63% (active). The growth in experiment [8] was -73.3% (active); in experiment [9], 14.6%; in experiment [10] it was 63.1%.
Take `O=C(Nc1ccccc1C(=O)N/N=C(\c1ccccc1)c1ccccn1)c1ccc(F)cc1`: the growth in [1] is 14.4%; in experiment [2], 29.1%; in [3] it was 17.1%; in [4], 41.7%; in [5], -5.03% (active); in experiment [6] it was 2.2% (active). The growth in experiment [7] was 22.8%; in experiment [9], 59.9%; in experiment [10], 9.79% (active).
Take `COc1ccc(C(=O)c2nc3ccccc3n2CC(=O)c2ccc(Cl)cc2)cc1`: the growth in experiment [1] is 16.7%; in experiment [2] it was -17.4% (active); in [3], 37.2%; in experiment [4], 47%; in experiment [5], 43.3%; in experiment [7], 23.7%. The growth in experiment [8] is -6.3% (active); in experiment [9] it was 8.51% (active); in experiment [10] it was -45.6% (active).
Regarding `O=C(Nc1ccccc1)Nc1ccc2cc3ccc(NC(=O)Nc4ccccc4)cc3nc2c1`, the growth is -18.6% (active) in [1]; 104% in experiment [2]; -23.7% (active) in experiment [3]; 92.4% in experiment [4]; -31.9% (active) in [5]; 112% in [6]. Moreover, the growth in experiment [7] was 51%; in experiment [9], -26.7% (active); in experiment [10], 102%.
